# Assays:
# Test in all cases: DAPPL (digital affinity profiling via proximity ligation, sequencing); 10 mM Tris-HCl pH 7.5, 50 mM NaCl, 1 mM DTT, 4% glycerol, room temperature, 30 min; GST-TFs on glutathione beads, 16-mer random dsDNA library, 0.1% formaldehyde crosslink after washing; high values mean tight binding
# FLI1 = molecular target: T1, FLI1 (Homo sapiens, UniProt Q01543 1-452); conditions: protein: recombinant; tags: N-terminal GST; dsDNA, one strand shown
# T1 sequence: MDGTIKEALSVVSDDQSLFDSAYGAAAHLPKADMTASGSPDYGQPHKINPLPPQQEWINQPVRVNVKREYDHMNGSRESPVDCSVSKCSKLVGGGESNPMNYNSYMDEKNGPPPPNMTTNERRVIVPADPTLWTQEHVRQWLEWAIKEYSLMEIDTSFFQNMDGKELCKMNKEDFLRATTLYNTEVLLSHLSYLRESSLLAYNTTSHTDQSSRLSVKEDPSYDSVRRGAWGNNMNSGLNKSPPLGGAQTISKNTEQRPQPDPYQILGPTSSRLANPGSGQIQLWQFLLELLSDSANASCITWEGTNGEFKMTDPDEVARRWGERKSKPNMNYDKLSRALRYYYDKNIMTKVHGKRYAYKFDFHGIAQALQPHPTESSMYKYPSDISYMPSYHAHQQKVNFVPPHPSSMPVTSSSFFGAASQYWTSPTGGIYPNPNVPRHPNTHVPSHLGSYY
# Summary of the method: (§1)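 Pools of DNA-barcoded human transcription factors, expressed in yeast as GST fusions on glutathione beads and combined with a tag-only sample, were incubated with 200 nmole of a 16-mer random double-stranded DNA library. Incubation took 30 min at room temperature in Tris/NaCl/DTT/glycerol buffer and was followed by washing, 0.1% formaldehyde crosslinking, proximity ligation (BsaI/T4 ligase, 1 h, 37 °C), PCR amplification and sequencing on an Illumina NextSeq500. Binding signal is the ratio of a hexamer's read frequency for a factor to its frequency for the tag-only sample.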
# ELK1 = molecular target: T2, ELK1 (Homo sapiens, UniProt P19419 1-428); conditions: protein: recombinant; tags: N-terminal GST; dsDNA, one strand shown
# T2 sequence: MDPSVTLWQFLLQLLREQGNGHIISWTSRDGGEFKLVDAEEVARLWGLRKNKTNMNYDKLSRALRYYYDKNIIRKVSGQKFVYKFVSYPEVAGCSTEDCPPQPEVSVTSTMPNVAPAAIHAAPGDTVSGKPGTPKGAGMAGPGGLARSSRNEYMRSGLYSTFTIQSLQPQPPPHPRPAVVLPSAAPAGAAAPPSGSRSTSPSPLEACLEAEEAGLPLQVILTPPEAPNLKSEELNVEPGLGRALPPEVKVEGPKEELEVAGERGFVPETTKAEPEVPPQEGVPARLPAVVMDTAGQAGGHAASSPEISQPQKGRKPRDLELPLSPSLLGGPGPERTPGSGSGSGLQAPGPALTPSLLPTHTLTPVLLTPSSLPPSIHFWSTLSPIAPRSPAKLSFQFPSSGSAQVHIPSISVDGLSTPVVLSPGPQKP
# Summary of the method: as §1
# GABPA = molecular target: T3, GABPA (Homo sapiens, UniProt Q06546 1-454); conditions: protein: recombinant; tags: N-terminal GST; dsDNA, one strand shown
# T3 sequence: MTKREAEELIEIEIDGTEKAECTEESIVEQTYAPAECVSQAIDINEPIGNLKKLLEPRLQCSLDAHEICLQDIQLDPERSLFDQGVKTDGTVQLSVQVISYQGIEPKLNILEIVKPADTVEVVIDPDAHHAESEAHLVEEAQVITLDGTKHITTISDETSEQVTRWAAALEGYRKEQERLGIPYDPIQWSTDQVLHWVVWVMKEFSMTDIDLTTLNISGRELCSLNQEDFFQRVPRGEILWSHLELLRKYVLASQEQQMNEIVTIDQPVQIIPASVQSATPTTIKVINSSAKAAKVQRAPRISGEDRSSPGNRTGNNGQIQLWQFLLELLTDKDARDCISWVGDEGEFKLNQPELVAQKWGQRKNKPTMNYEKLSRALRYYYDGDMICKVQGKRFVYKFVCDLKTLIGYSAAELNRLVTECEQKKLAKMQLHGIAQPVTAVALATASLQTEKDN
# Summary of the method: as §1
# ERG = molecular target: T4, ERG (Homo sapiens, UniProt P11308 1-479); conditions: protein: recombinant; tags: N-terminal GST; dsDNA, one strand shown
# T4 sequence: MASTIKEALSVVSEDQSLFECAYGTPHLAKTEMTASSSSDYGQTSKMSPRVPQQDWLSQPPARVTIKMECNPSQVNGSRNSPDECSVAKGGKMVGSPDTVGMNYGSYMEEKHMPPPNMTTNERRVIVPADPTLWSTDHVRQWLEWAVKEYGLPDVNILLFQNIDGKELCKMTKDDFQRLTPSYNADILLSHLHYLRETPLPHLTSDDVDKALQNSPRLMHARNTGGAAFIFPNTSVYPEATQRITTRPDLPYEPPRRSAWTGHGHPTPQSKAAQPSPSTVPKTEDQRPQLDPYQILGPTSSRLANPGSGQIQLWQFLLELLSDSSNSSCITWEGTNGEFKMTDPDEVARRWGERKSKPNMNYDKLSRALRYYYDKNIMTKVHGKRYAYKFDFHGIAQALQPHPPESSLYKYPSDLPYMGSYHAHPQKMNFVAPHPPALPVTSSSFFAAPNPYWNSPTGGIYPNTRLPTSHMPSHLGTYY
# Summary of the method: as §1
# ELF1 = ELF1 (Homo sapiens, UniProt P32519 1-619); conditions: protein: recombinant; tags: N-terminal GST; dsDNA, one strand shown
# Summary of the method: as §1
# EHF = molecular target: T5, EHF (Homo sapiens, UniProt Q9NZC4 1-300); conditions: protein: recombinant; tags: N-terminal GST; dsDNA, one strand shown
# T5 sequence: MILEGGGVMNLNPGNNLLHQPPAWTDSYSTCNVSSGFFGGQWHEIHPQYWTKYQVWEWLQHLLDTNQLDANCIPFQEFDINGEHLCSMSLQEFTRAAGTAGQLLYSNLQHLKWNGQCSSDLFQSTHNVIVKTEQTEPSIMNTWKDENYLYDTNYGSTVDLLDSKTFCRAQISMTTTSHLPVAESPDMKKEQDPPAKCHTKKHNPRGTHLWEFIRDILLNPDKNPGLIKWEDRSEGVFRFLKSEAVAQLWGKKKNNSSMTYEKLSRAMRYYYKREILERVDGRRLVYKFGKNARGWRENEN
# Summary of the method: as §1
# SPI1 = SPI1 (Homo sapiens, UniProt P17947 1-270); conditions: protein: recombinant; tags: N-terminal GST; dsDNA, one strand shown
# Summary of the method: as §1
# SPIB = SPIB (Homo sapiens, UniProt Q01892 1-262); conditions: protein: recombinant; tags: N-terminal GST; dsDNA, one strand shown
# Summary of the method: as §1
# ELK3 = molecular target: T6, ELK3 (Homo sapiens, UniProt P41970 1-407); conditions: protein: recombinant; tags: N-terminal GST; dsDNA, one strand shown
# T6 sequence: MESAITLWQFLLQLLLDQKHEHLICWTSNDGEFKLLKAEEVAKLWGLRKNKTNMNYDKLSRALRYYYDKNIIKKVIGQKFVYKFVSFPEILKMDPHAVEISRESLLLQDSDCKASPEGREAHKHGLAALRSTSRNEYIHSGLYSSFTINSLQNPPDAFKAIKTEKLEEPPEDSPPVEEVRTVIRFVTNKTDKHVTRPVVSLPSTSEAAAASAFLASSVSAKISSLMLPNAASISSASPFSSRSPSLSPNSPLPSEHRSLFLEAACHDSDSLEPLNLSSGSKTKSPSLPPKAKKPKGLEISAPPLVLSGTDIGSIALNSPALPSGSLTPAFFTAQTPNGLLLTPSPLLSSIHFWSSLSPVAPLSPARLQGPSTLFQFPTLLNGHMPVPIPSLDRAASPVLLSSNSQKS
# Summary of the method: as §1
# FEV = molecular target: T7, FEV (Homo sapiens, UniProt Q99581 1-238); conditions: protein: recombinant; tags: N-terminal GST; dsDNA, one strand shown
# T7 sequence: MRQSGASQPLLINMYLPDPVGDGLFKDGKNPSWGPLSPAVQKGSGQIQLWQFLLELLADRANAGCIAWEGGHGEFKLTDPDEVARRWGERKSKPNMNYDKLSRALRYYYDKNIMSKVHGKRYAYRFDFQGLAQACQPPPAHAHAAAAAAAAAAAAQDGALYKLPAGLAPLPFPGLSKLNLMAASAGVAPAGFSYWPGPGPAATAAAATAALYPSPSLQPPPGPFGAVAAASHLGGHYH
# Summary of the method: as §1
# ETV5 = ETV5 (Homo sapiens, UniProt P41161 1-510); conditions: protein: recombinant; tags: N-terminal GST; dsDNA, one strand shown
# Summary of the method: as §1
# HSF1 = HSF1 (Homo sapiens, UniProt Q00613 1-529); conditions: protein: recombinant; tags: N-terminal GST; chain copies: 3; dsDNA, one strand shown
# Summary of the method: as §1
# SPIC = molecular target: T8, SPIC (Homo sapiens, UniProt Q8N5J4 1-248); conditions: protein: recombinant; tags: N-terminal GST; dsDNA, one strand shown
# T8 sequence: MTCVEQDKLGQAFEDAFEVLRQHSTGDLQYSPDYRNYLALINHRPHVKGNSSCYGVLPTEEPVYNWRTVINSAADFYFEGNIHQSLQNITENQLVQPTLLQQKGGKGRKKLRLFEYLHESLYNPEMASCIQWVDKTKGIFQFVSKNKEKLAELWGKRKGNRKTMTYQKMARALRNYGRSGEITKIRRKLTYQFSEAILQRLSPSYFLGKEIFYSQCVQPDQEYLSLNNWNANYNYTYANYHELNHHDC
# Summary of the method: as §1
# ELF4 = ELF4 (Homo sapiens, UniProt Q99607 1-663); conditions: protein: recombinant; tags: N-terminal GST; dsDNA, one strand shown
# Summary of the method: as §1
# ELK4 = molecular target: T9, ELK4 (Homo sapiens, UniProt P28324-2 1-405); conditions: protein: recombinant; tags: N-terminal GST; dsDNA, one strand shown
# T9 sequence: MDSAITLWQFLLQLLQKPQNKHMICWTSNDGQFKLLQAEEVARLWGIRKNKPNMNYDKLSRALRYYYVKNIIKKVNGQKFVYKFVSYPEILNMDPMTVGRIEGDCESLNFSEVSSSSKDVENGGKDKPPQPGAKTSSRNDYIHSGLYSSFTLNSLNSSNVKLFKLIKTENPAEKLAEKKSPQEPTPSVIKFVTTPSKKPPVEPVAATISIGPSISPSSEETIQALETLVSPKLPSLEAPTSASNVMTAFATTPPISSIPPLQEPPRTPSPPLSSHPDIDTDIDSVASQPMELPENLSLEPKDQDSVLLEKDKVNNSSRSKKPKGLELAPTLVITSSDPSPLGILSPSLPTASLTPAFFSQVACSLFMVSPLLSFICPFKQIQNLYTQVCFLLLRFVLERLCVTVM
# Summary of the method: as §1
# ETV2 = molecular target: T10, ETV2 (Homo sapiens, UniProt O00321 1-342); conditions: protein: recombinant; tags: N-terminal GST; dsDNA, one strand shown
# T10 sequence: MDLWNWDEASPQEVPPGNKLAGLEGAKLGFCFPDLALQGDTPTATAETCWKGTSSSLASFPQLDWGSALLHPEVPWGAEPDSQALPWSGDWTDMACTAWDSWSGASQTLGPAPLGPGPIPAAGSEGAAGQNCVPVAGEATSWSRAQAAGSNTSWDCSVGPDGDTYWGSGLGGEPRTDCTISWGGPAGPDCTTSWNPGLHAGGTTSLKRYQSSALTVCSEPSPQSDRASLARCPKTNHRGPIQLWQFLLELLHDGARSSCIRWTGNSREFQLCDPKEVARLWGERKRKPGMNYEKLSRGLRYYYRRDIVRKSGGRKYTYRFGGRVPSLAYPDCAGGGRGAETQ
# Summary of the method: as §1
# ELF3 = molecular target: T11, ELF3 (Homo sapiens, UniProt P78545 1-371); conditions: protein: recombinant; tags: N-terminal GST; dsDNA, one strand shown
# T11 sequence: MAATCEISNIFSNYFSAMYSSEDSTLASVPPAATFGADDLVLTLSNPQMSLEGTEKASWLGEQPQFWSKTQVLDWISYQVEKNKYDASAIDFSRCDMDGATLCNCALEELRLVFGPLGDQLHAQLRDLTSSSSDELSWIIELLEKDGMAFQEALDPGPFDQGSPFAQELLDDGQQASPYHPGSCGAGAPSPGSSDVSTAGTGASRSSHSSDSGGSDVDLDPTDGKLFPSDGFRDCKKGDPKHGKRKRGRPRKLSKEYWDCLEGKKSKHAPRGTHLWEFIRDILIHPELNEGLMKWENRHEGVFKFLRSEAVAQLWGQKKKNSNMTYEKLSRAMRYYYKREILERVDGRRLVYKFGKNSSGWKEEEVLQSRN
# Summary of the method: as §1
# CRX = CRX (Homo sapiens, UniProt O43186 1-299); conditions: protein: recombinant; tags: N-terminal GST; dsDNA, one strand shown
# Summary of the method: as §1
# ETV1 = ETV1 (Homo sapiens, UniProt P50549 1-477); conditions: protein: recombinant; tags: N-terminal GST; dsDNA, one strand shown
# Summary of the method: as §1
# Chain of CRX (O43186 whole entry): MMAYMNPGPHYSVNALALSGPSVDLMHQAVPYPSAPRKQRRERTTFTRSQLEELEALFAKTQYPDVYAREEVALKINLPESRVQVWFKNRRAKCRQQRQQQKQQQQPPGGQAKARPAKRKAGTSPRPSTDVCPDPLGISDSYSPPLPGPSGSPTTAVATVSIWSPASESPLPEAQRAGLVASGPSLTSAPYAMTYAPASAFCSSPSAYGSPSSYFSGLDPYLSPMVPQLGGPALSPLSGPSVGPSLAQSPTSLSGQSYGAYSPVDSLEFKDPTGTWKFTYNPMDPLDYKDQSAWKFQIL
# Chain of ETV5 (P41161 whole entry): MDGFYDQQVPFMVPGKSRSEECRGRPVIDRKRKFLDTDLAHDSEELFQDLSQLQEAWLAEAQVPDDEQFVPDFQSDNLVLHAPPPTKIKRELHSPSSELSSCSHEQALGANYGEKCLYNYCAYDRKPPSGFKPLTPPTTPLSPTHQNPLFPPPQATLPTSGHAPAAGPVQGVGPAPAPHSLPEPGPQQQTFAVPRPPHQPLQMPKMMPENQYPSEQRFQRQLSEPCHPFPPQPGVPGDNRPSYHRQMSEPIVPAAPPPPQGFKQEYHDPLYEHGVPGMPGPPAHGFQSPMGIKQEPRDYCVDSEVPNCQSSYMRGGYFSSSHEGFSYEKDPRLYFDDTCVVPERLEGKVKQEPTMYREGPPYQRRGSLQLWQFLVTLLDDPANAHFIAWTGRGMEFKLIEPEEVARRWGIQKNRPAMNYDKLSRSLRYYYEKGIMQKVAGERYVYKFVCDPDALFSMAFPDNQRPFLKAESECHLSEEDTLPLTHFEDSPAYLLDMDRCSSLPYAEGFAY
# Chain of ETV1 (P50549 whole entry): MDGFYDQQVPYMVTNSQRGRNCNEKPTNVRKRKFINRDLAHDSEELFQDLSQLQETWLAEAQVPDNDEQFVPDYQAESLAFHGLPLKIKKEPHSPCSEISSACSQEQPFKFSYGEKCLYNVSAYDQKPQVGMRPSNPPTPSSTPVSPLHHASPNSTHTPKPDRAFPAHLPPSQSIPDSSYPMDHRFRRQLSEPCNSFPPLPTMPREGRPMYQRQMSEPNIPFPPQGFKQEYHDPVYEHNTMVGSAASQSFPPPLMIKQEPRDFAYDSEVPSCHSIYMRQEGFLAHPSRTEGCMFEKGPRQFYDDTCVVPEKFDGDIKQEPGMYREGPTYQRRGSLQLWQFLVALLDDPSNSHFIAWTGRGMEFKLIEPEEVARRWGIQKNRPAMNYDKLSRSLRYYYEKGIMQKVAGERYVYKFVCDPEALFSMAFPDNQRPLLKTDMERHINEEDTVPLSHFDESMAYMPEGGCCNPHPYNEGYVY
# Chain of SPIB (Q01892 whole entry): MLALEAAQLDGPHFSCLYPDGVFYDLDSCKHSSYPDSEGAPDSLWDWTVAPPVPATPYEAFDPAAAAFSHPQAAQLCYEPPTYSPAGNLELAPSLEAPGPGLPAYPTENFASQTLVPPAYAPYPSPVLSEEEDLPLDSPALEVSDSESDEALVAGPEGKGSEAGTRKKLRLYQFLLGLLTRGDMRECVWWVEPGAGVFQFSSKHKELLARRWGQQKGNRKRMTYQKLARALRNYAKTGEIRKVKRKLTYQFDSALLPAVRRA
# Chain of HSF1 (Q00613 whole entry): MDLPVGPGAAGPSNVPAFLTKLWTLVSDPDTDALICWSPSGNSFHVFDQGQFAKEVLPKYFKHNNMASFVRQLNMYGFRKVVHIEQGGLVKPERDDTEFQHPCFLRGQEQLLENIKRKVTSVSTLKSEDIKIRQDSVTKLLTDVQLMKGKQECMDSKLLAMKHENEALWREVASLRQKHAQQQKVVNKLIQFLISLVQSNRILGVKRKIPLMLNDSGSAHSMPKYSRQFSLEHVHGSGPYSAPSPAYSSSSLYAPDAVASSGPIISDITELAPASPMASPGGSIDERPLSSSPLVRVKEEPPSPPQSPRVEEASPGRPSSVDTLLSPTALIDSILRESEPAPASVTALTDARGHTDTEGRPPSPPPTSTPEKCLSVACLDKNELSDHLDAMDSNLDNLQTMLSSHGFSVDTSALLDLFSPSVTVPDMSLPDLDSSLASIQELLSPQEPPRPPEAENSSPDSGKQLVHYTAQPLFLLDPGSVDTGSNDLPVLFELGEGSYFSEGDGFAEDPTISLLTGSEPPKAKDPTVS
# Chain of ELF4 (Q99607 whole entry): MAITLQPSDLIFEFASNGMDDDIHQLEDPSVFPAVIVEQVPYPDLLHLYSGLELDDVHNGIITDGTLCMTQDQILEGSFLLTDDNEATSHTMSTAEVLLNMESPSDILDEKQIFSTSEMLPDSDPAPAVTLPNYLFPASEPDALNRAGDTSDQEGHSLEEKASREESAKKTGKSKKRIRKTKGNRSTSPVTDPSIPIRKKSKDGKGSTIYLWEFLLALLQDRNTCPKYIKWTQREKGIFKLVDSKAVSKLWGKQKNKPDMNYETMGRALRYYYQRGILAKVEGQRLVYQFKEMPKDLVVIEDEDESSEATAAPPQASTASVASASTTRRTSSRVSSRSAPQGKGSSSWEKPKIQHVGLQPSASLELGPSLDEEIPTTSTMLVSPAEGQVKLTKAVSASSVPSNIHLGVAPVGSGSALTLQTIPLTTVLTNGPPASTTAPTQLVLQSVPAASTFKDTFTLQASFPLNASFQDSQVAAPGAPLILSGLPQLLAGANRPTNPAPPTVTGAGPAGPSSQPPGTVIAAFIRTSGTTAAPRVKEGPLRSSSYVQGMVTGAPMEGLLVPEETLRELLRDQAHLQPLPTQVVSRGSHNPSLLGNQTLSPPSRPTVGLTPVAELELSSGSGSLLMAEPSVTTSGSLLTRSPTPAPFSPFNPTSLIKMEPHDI
# Chain of ELF1 (P32519 whole entry): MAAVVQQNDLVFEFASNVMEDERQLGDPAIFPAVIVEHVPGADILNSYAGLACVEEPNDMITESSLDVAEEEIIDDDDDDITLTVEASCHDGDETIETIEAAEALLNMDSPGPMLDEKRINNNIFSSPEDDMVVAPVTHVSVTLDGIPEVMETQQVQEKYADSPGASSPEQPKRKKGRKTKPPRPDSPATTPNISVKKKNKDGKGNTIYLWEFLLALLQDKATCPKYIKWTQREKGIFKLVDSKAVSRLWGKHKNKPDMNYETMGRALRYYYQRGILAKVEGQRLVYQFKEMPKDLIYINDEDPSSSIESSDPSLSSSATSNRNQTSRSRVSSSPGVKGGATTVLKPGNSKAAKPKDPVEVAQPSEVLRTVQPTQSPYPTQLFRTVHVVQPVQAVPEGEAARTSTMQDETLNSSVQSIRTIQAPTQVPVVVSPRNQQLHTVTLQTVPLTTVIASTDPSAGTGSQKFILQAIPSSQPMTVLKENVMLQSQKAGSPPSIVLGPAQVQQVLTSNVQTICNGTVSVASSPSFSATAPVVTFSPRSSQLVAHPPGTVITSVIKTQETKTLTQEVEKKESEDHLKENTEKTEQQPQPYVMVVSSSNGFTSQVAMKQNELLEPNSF
sequence,measurement,setting,value
TGGTAA,binding signal,FLI1,"1.28 fold enrichment (6-mer frequency, TF over GST control)"
same,binding signal,ELK1,"1.33 fold enrichment (6-mer frequency, TF over GST control)"
same,binding signal,GABPA,"1.32 fold enrichment (6-mer frequency, TF over GST control)"
same,binding signal,ERG,"1.28 fold enrichment (6-mer frequency, TF over GST control)"
same,binding signal,ELF1,"1.28 fold enrichment (6-mer frequency, TF over GST control)"
same,binding signal,EHF,"1.37 fold enrichment (6-mer frequency, TF over GST control)"
same,binding signal,SPI1,"1.28 fold enrichment (6-mer frequency, TF over GST control)"
same,binding signal,SPIB,"1.4 fold enrichment (6-mer frequency, TF over GST control)"
same,binding signal,ELK3,"1.32 fold enrichment (6-mer frequency, TF over GST control)"
same,binding signal,FEV,"1.15 fold enrichment (6-mer frequency, TF over GST control)"
same,binding signal,ETV5,"1.23 fold enrichment (6-mer frequency, TF over GST control)"
same,binding signal,HSF1,"1.45 fold enrichment (6-mer frequency, TF over GST control)"
same,binding signal,SPIC,"1.09 fold enrichment (6-mer frequency, TF over GST control)"
same,binding signal,ELF4,"1.23 fold enrichment (6-mer frequency, TF over GST control)"
same,binding signal,ELK4,"1.39 fold enrichment (6-mer frequency, TF over GST control)"
same,binding signal,ETV2,"1.3 fold enrichment (6-mer frequency, TF over GST control)"
same,binding signal,ELF3,"1.15 fold enrichment (6-mer frequency, TF over GST control)"
same,binding signal,CRX,"1.51 fold enrichment (6-mer frequency, TF over GST control)"
same,binding signal,ETV1,"1.27 fold enrichment (6-mer frequency, TF over GST control)"

# From PMC7862700, “An all-to-all approach to the identification of sequence-specific readers for epigenetic DNA modifications on cytosine”
